The entries come from a sample that favours hits as a whole.
ST2 IL33 inh: IL1RL1 inhibition; Q01638; AlphaLISA ST2-Fc/biotin-IL-33 interaction, 1 h; inhibition, % for hits at 17 µM; 78,000 compounds, 2.3% hits; AID 1259354; in the data active = inhibition above about 30%
Target sequence (Q01638 whole entry, looked up): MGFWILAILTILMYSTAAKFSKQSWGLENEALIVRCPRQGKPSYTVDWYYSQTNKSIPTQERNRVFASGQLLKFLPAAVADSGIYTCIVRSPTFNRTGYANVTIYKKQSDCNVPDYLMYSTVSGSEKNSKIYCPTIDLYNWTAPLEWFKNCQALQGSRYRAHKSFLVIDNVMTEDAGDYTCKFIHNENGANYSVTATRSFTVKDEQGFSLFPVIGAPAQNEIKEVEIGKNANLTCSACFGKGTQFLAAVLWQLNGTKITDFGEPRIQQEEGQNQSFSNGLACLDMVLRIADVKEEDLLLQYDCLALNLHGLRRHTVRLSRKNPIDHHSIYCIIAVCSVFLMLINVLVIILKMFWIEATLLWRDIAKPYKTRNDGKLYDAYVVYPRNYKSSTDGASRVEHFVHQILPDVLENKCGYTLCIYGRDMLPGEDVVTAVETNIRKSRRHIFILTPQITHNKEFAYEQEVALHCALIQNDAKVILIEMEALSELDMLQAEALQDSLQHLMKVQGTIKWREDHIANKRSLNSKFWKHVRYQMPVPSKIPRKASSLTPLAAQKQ
Each line names hits and unclear results; the compound was inactive in the other large screens.

O=C(NC1CCCCCC1)[C@H](CSCc1ccccc1)N1Cc2ccccc2C1=O	none
Cc1ccc2[nH]c3c(c2c1)CCC1C3=NNC1c1ccco1 (configuration not stated)	ST2 IL33 inh 37%
Cc1ccnc(CC(C)N(C)C(=O)c2cnn3c2CCCC3)c1 (configuration not stated)	none
O=C(c1sc2cc([N+](=O)[O-])ccc2c1Cl)N1CCOCC1	none
CC(C)c1nnc(NC(=O)c2ccc(Br)cc2)s1	none
CCSC1=N/C(=C\c2ccc3c(c2)OCO3)C(=O)S1	ST2 IL33 inh 55%
Fc1nc(N2CCOCC2)c(F)c(Oc2ccc(Cl)cc2)c1F	none
COc1cc(NC(=O)c2ccc([N+](=O)[O-])cc2)c(OC)cc1NC(C)=O	none
O=c1[nH]c2ccc(N=Cc3cc(O)ccc3Br)cc2[nH]1	none
O=c1oc(-c2ccccc2)nc2sc3c(c12)CCCCC3	ST2 IL33 inh 36%
COc1cc2c(cc1OC)C(C(=O)N1CCCCC1)C(c1cccs1)N(C)C2=O (configuration not stated)	none
COc1ccccc1Cc1nc(-c2cccc([N+](=O)[O-])c2)no1	ST2 IL33 inh 32%
CN1C[C@@H]2CC[C@H](CC1=O)N2C(=O)c1ccnc(-n2cnnc2)c1	none
CC(=O)Nc1ccc(Nc2nc(C)cc(Nc3ccc(C)cc3)n2)cc1	none
O=C(NCc1ccc(F)cc1)c1cc(-c2ccc(F)cc2)on1	none
CCSC1=N/C(=C\c2ccc(N(CC)CC)cc2OC)C(=O)S1	ST2 IL33 inh 65%
Cc1cccc(Cn2c(CNS(=O)(=O)Cc3ccccc3)nc3cccnc32)c1	none
CN1CCC2(CC1)CN(C(=O)CCC(=O)c1ccc(F)cc1)CCN2C	none
O=C1C2CC=CCC2C(=O)N1c1ccc(F)cc1Cl (configuration not stated)	none
Cc1cccc(C(=O)n2nc(C)c(Sc3ccc([N+](=O)[O-])cc3)c2C)c1	ST2 IL33 inh 30.0%
COC(=NS(=O)(=O)c1ccc(Cl)cc1)c1ccccc1	none
COc1ccc(S(=O)(=O)NCC2CCCN(Cc3cc(C(C)C)n[nH]3)C2)cc1 (configuration not stated)	none
CC(C)Oc1ccc(C(O)=C2C(=O)C(=O)N(c3nccs3)C2c2ccc([N+](=O)[O-])cc2)cc1 (configuration not stated)	ST2 IL33 inh 35%
O=C(N[C@H]1CCN2C(=O)c3ccccc3NC(=O)[C@H]12)C1CCCC1	none
CCOc1ccc(OCC)c(NC(C)=O)c1	none
O=c1c2nnn(Cc3ccccc3)c2ncn1Cc1ccccc1	none
CN(C)CCN(C)Cc1ccc([N+](=O)[O-])cc1	none
Cc1ccc(NC(=O)c2cccnc2)cc1[N+](=O)[O-]	none
O=C(Nc1cnn(Cc2ccc(Cl)cc2Cl)c1)c1cc(-c2ccco2)on1	none
Cn1cc(C(c2ccc([N+](=O)[O-])o2)c2cn(C)c3ccccc23)c2ccccc21	ST2 IL33 inh 41.0%
CC(C)Cn1nc(-c2ccccc2)c2ccccc2c1=O	none
Cc1cc(NC(c2cccc([N+](=O)[O-])c2)c2ccc3cccnc3c2O)no1 (configuration not stated)	ST2 IL33 inh 33%
Cc1cc(C)n(-c2cc(NCCO)ncn2)n1	none
C=CCNC(=O)c1cc(-c2ccccc2)nc2c(C)cccc12	none
COc1cc2c(cc1OC)C(C(=O)N1CCOCC1)C1c3ccccc3CCN1C2=O (configuration not stated)	none
COCCNc1nc(-c2ccc(C(C)(C)C)cc2)nc2ccccc12	none
Cc1cccc(-c2nc3cc([N+](=O)[O-])ccc3o2)c1	none
COc1cc(NC(=O)C(C(C)C)N2C(=O)c3ccccc3C2=O)c(OC)cc1Cl (configuration not stated)	ST2 IL33 inh 41.0%
CC(C)CN(CC(C)C)S(=O)(=O)c1cccs1	none
Cc1c(C(=O)NC(C)(C)CN2CCOCC2)sc2ncn(C)c(=O)c12	none
CCCCNC(=O)c1c[nH]c2ccc(S(=O)(=O)Nc3ccccc3F)cc2c1=O	none
COc1ccccc1/C=C1\N=C(c2cccc([N+](=O)[O-])c2)OC1=O	none
O=C(NCc1cccnc1)c1cccn2c(=O)c3cc4ccccc4cc3nc12	none
Cc1ccccc1CSC1=NCCN1C(=O)c1ccc(S(=O)(=O)N2CCOCC2)cc1	none
Cc1ccc2[nH]c3c(c2c1)CCCC3NCc1ccc(F)cc1 (configuration not stated)	ST2 IL33 inh 32%
Cc1c(CC(Cl)(Cl)Cl)c2c(n1O)CC(C)(C)CC2=O	none
O=C(NC1CCCCCCC1)c1ccccc1	none
Cc1ccsc1CN(CC(C)C)C(=O)c1cc2ncc(CCO)cn2n1	none
Cc1ccc(-c2nnc(-c3ccc(Cl)cc3)o2)cc1	none
Cc1ccc(NS(=O)(=O)c2cccc3c(S(=O)(=O)Nc4ccc(C)cc4)cccc23)cc1	none
Cc1ccc(F)c(NC(=O)CCC(=O)NC[C@@H]2C[C@@H]3C=C[C@H]2C32CC2)c1	none
NC(=O)[C@H](Cc1ccccc1)N1CC[C@H]2CN(C(=O)C3CCCCC3)CC[C@H]2CC1=O	none
CC(C)C(C(=O)Nc1ccccc1C(F)(F)F)N1C(=O)c2ccccc2C1=O (configuration not stated)	none
Cc1ccc(-n2nc3c4nonc4ccc3[n+]2[O-])cc1	none
CCCOc1ccc(C(=O)N2CCN(c3ccc(Cl)cc3[N+](=O)[O-])CC2)cc1	none
N#C/C(=C\c1ccco1)c1nc(-c2ccc(Br)cc2)cs1	ST2 IL33 inh 32%
CC1=C(C#N)C(=O)NC(=O)/C1=C\c1ccc(-c2cc(C)c(C)cc2[N+](=O)[O-])o1	ST2 IL33 inh 34%
CCN(CC)C(=O)Cc1cn(C)c2ccccc12	none
NC(=O)c1ccccc1NC(=O)c1cccc(C(=O)Nc2ccccc2C(N)=O)c1	ST2 IL33 inh 30.0%
CCOc1cccc(CNC(C)c2cnc(-c3ccncc3)nc2C)c1 (configuration not stated)	none
CC(C)C(Nc1ccc(C(F)(F)F)cc1[N+](=O)[O-])C(=O)O (configuration not stated)	none
CSc1nnc(CC2CCN(C(=O)C(=O)c3cccs3)CC2)n1C	none
O=[N+]([O-])c1cc(N=Cc2nc(-c3ccccc3)oc2O)ccc1Cl	none
COC(=O)c1c[nH]n2c(=O)c(Cc3cccc(C)c3)c(C)nc12	none
COc1ccc(NC(=O)CN2CCN(Cc3ccc4c(c3)OCO4)CC2)cc1	none
O=c1c2ccccc2c(-c2cccs2)nn1CCc1ccccc1	ST2 IL33 inh 35%
CN1CCN(C(=O)CC[C@@H]2CNC(=O)[C@@H]3C[C@H](NC(=O)Nc4ccc(F)cc4F)CN23)CC1	none
Cc1[nH]c2c(c1C(=O)N1CCCN(CC3CC3)C(C(C)C)C1)C(=O)CCC2 (configuration not stated)	none
COc1ccc(/C=C2\C(=O)Nc3ccc(Br)cc32)c(OC)c1OC	none
COc1ccccc1/C=C1N=C(/C=C/c2ccccc2OC)OC\1=O	ST2 IL33 inh 37%
NC(=O)c1oc2ccccc2c1NC(=O)c1ccco1	none
O=C(c1nc(-c2ccncc2)no1)N1CCN(c2ncccn2)CC1	none
CN(Cc1ccnc2ccccc12)C(=O)[C@@H]1CCCCN1	none
CC(=O)N1c2ccccc2NC2=C(C(=O)CCC2)C1c1ccc(Cl)c(Cl)c1 (configuration not stated)	none
Cc1ccc(-c2nc(S(=O)(=O)c3ccc(C)cc3)c(N3CCOCC3)o2)cc1	none

Screening results: PubChem BioAssay, Paczesny and Yang Labs, IUPUI and University of Michigan
